Here are results for six compounds from PubChem BioAssay (Tox21).

Experiment [1] in a line: A CellTox Green Cytotoxicity Assay to monitor cytotoxicity in HepG2 cells - 0 hour (AID 1224882). Further: nearly all actives have a fitted effect of over 35% in size. In a few lines:
(§1)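 Fluorescent DNA-binding dye, 600 HepG2 cells/well, 5 h preincubation then compound in DMSO; same plates read at 0–40 h, 37 C.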

The nature of experiment [2]: A CellTox Green Cytotoxicity Assay to monitor cytotoxicity in HepG2 cells - 32 hour (AID 1224883). Further: nearly all actives have a fitted effect of over 50% in size. Further: potency means the concentration at half of the fitted maximal effect. In a few lines:
as §1

The nature of experiment [3]: A CellTox Green Cytotoxicity Assay to monitor cytotoxicity in HEK293 cells - 8 hour (AID 1224884). Further: nearly all actives have a fitted effect of over 35% in size. Further: potency means the concentration at half of the fitted maximal effect. In a few lines:
(§2)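 Homogeneous no-lysis format: HEK293 cell suspension mixed with CellTox Green reagent, seeded, incubated 5 h at 37 C/5% CO2, then dosed by pintool with compound in DMSO.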

Experiment [4] is described as follows: qHTS RealTime-Glo MT Cell Viability Assay in HepG2 cells - 16 hour (AID 1224885). Further: nearly all actives have a fitted effect of over 50% in size. Further: potency means the concentration at half of the fitted maximal effect. In a few lines:
(§3)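 Viability was tracked continuously by NanoLuc luminescence from prosubstrate reduced by living HepG2 cells, at successive time points over 40 h of compound exposure. Cells with reagent were preincubated 5 h at 37 °C before compound addition.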
(In qHTS, concentration-response curves come from the screen itself.)

Experiment [5] is described as follows: qHTS RealTime-Glo MT Cell Viability Assay in HEK293 cells - 24 hour (AID 1224886). Further: nearly all actives have a fitted effect of over 50% in size. Further: potency means the concentration at half of the fitted maximal effect. In short, it runs like this:
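Viability tracked continuously by luminescence as live cells reduce a prosubstrate for NanoLuc; HEK293 cells preincubated 5 h, compound-treated at 37 C, and read at 0, 8, 16, 24, 32 and 40 h.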

Experiment [6] can be described thus: qHTS RealTime-Glo MT Cell Viability Assay in HEK293 cells - 8 hour (AID 1224887). Further: nearly all actives have a fitted effect of over 50% in size. Further: potency means the concentration at half of the fitted maximal effect. In short, it runs like this:
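Measured as luminescence from the same continuously cultured HEK293 wells at successive time points (0, 8, 16, 24, 32, 40 h) after compound addition. Reagent present from seeding; dosing at 5 h; incubation 37 C.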

Experiment [7] is described as follows: A CellTox Green Cytotoxicity Assay to monitor cytotoxicity in HEK293 cells - 16 hour (AID 1224888). Further: nearly all actives have a fitted effect of over 35% in size. Further: potency means the concentration at half of the fitted maximal effect. In short, it runs like this: as §2
Experiment [8] in a line: qHTS RealTime-Glo MT Cell Viability Assay in HepG2 cells - 0 hour (AID 1224889). Further: nearly all actives have a fitted effect of over 50% in size. In short, it runs like this:
as §3

Experiment [9] in a line: A CellTox Green Cytotoxicity Assay to monitor cytotoxicity in HepG2 cells - 8 hour (AID 1224890). Further: nearly all actives have a fitted effect of over 45% in size. Further: potency means the concentration at half of the fitted maximal effect. In a few lines:
as §1

Experiment [10] is described as follows: qHTS assay to identify small molecule antagonists of the estrogen receptor alpha (ER-alpha) signaling pathway using the BG1 cell line in the presence of 0.1 nM 17-beta-estradiol - cell viability counter screen (AID 1259241). Further: nearly all actives have a fitted effect of over 40% in size. In short, it runs like this: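 Cytotoxicity counter-screen: live-cell protease activity measured by fluorescence (30 min reagent step) in the same wells. Cells were VM7Luc4E2 with endogenous ER-alpha and ERE-driven luciferase, treated 22 hr at 37C alongside 0.1 nM 17beta-estradiol final.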

Experiment [11] in a line: qHTS assay to identify small molecule antagonists of the androgen receptor (AR) signaling pathway using the MDA cell line in the presence of 0.5 nM R1881 - cell viability counter screen (AID 1259242). Further: nearly all actives have a fitted effect of over 45% in size. Further: potency means the concentration at half of the fitted maximal effect. In a few lines:
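Human breast carcinoma MDA-kb2 cells, cultured without CO2, receive compounds alongside 0.5 nM (final) R1881 agonist. After 16 hr at 37C, viability is taken as live-cell protease signal.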

Experiment [12] can be described thus: qHTS assay to identify small molecule phospholipidosis (PLD) inducers (AID 1259344; active means well fitted curve in the direction sought with a large enough effect; an effect the other way counts as inactive or inconclusive). In short, it runs like this:
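Read-out is LipidTOX Red fluorescence (ex 595/em 615) imaged in HepG2 cells after 24 h compound exposure at 37 C, with Hoechst nuclear counterstain (ex 352/em 461) allowing per-cell normalisation.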

A short description of experiment [13]: qHTS assay to identify small molecule HDAC inhibitors (AID 1259364).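 Further: wild-type HCT-116 cells with endogenous class I/II HDAC activity; top concentration of the series differs between compounds; nearly all actives have a fitted effect of over 45% in size.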 In a few lines: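 After a 2 hr compound incubation (37C, 5% CO2), HCT-116 cells seeded at 1,500/well the day before received HDAC-Glo reagent; signal read as luminescence after 30 min at room temperature.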
Experiment [14] in a line: qHTS assay to identify small molecule HDAC inhibitors - cell viability counter screen (AID 1259365). In short, it runs like this:
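CellTiter-Glo luminescence (30 min, room temperature) reported viability after a 2 h compound exposure at 37 C. Cells: wild-type HCT-116, 1,500 per well, seeded the night before.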

Experiment [15] in a line: qHTS assay to identify small molecule agonists of the sonic hedgehog signaling (Shh) pathway - cell viability counter screen (AID 1259366). Further: nearly all actives have a fitted effect of over 50% in size. Further: potency means the concentration at half of the fitted maximal effect. In a few lines:
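Cytotoxicity counter screen: CellTiter-Fluor reagent added after 23 h compound exposure, then 1 h at 37C and fluorescence read. Cells were 3T3 Gli1-Luc, seeded 2,000 per well and dosed 4 h post-plating.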

The nature of experiment [16]: qHTS assay to identify small molecule antagonists of the sonic hedgehog signaling (Shh) pathway - cell viability counter screen (AID 1259367). Further: nearly all actives have a fitted effect of over 55% in size. Further: potency means the concentration at half of the fitted maximal effect. In a few lines: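 Fluorescence read-out (CellTiter-Fluor, 1 hr at 37C) taken after 23 hr compound treatment of 3T3 Gli1-Luc cells stimulated with conditioned medium. Cells were seeded at 2,000 per well and pre-incubated 4 hr.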

Experiment [17] is described as follows: qHTS assay to identify small molecule agonists of the sonic hedgehog signaling (Shh) pathway (AID 1259368; calls by dose curve;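 further: NIH/3T3-derived 3T3Gli1-Luc cells carrying a stable Gli1-driven firefly luciferase reporter; series mostly up to about 92 µM; nearly all actives have a fitted effect of over 15% in size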). In a few lines: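 Stable NIH/3T3 Gli1-Luc reporter clone; 24 hr cpd exposure after a 4 hr settling period; luminescence endpoint.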
The nature of experiment [18]: qHTS assay to identify small molecule antagonists of the sonic hedgehog signaling (Shh) pathway (AID 1259369; calls by dose curve; further: nearly all actives have a fitted effect of over 45% in size; further: potency means the concentration at half of the fitted maximal effect). In a few lines:
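Gli1 transcriptional reporter (firefly Luc) in NIH/3T3 background, conditioned-medium activated. 24hr exposure, luminescence endpoint.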

The target of experiment [19] is Androgen receptor (Homo sapiens) (UniProt P10275). Kind of experiment: qHTS assay to identify small molecule antagonists of the androgen receptor (AR) signaling pathway using the MDA cell line in the presence of 0.5 nM R1881 (AID 1259243). Further: nearly all actives have a fitted effect of over 50% in size. Further: potency means the concentration at half of the fitted maximal effect. In a few lines: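 Cells: MDA-kb2 (MMTV-luc). Stimulus: 0.5 nM R1881. Time: 16 hr, 37C, no CO2. Detection: ONE-Glo luminescence after 30 min at RT.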

The target in experiment [20] is Estrogen receptor (Homo sapiens) (UniProt P03372). Kind of experiment: qHTS assay to identify small molecule antagonists of the estrogen receptor alpha (ER-alpha) signaling pathway using the BG1 cell line in the presence of 0.1 nM 17-beta-estradiol (AID 1259244). Further: nearly all actives have a fitted effect of over 50% in size. In short, it runs like this:
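Seeding of stripped-serum-adapted VM7Luc4E2 cells, 24 h attachment, compound transfer, then 0.1 nM final 17beta-estradiol; after 22 h incubation, ONE-Glo reagent and luminescence reading.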

“And” between values parts separate entries of the source, which are not always exact repeats. Equal entries are not always repeated. Inconclusive results are not listed. Some structures have more than one record in an assay (separate samples or runs), and their calls can disagree. The source made the active and inactive calls. Unless noted, the call rests on the fitted dose curve; in most records, active means well fitted curve in the direction sought with a large enough effect in the repeat runs; inconclusive means weak or mixed curves; inactive means no such curve, though single readings can be large; an effect the other way counts as inactive or inconclusive.

Chain of Estrogen receptor (Homo sapiens) (P03372 whole entry, looked up): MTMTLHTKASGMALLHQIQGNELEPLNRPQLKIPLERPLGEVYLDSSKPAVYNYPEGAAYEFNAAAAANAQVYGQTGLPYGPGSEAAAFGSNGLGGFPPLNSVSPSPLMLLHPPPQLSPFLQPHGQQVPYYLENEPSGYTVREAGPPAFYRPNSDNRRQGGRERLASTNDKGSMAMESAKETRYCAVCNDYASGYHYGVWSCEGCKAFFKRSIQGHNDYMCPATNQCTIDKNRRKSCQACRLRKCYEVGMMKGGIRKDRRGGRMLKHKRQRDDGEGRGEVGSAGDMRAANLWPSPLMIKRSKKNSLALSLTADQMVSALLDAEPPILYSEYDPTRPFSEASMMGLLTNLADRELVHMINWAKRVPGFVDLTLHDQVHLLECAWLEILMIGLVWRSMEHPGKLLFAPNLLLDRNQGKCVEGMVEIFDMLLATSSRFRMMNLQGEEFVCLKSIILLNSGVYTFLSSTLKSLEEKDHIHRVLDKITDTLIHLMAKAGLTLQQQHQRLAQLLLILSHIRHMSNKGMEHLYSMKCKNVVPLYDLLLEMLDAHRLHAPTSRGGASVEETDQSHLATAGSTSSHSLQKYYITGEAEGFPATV
Chain of Androgen receptor (Homo sapiens) (P10275 whole entry, looked up): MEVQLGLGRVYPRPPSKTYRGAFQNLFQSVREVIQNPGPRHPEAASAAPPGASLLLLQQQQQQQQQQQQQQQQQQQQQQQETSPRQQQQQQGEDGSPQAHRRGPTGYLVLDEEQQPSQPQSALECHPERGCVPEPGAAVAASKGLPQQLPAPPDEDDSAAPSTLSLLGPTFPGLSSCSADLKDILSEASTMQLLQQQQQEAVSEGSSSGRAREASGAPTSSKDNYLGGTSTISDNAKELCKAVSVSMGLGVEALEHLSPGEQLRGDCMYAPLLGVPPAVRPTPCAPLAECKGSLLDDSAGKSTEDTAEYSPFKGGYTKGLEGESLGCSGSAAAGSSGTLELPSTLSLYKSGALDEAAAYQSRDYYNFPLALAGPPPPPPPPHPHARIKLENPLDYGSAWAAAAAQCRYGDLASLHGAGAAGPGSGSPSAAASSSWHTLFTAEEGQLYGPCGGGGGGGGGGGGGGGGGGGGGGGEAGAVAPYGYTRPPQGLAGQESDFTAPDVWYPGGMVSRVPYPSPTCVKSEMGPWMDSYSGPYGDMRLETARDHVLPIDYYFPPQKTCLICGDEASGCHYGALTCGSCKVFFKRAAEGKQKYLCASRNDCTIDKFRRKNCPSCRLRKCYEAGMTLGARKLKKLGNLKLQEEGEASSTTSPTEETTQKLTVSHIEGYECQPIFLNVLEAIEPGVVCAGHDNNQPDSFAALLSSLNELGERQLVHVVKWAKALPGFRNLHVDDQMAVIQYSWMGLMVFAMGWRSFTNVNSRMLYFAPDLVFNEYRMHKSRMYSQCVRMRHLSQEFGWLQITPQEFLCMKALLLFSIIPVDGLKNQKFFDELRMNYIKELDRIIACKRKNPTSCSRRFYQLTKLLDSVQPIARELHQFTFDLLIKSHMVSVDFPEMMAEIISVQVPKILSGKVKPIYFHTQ

Regarding `CC(=O)CC(c1ccccc1)c1c(O)c2ccccc2oc1=O` (stereo unspecified), the Potency entry in [1], in [2], in [3], in experiment [4], in experiment [5] and in [6] was “inactive” each time. In addition, the Potency entry in experiment [7], in [8], in experiment [9], in experiment [10], in experiment [11] and in experiment [12] was “inactive” in each case. Also, the Potency entry in [13], in experiment [14] and in [15] was “inactive” each time. Besides, the Potency is 68.9 µM (active) and inactive in experiment [16]; 27.4 µM (active) and inactive in experiment [18]. Besides, the compound was classed as inactive in experiment [17].

In the case of `CCCCCCCCCCCC[N+](C)(C)Cc1ccccc1`, the Potency result in [1], in experiment [8], in experiment [10], in experiment [12], in [13] and in [14] was “inactive” in each case. Moreover, the Potency in experiment [2] is 17 µM (active) and 23.8 µM (active) and 10.7 µM (active); in [3] it was 59.7 µM (active); in experiment [4], 21.5 µM (active) and 23.8 µM (active) and 12 µM (active); in experiment [5], 4.28 µM (active) and 4.23 µM (active) and 3.01 µM (active); in [6], 53.9 µM (active) and 59.7 µM (active); in experiment [7] it was 48 µM (active) and 53.2 µM (active) and 26.8 µM (active). In addition, the Potency in experiment [9] was 53.9 µM (active) and 47.4 µM (active) and 23.9 µM (active); in experiment [11], 47.6 µM (active) and 37.4 µM (active) and 13.3 µM (active); in experiment [15] it was 53.4 µM (active) and 52.8 µM (active) and 16.8 µM (active); in experiment [16], 66.4 µM (active); in [18] it was 2.13 µM (active) and 419 nM (active) and 3.76 µM (active). Besides, in experiment [17], the outcome was inactive.

As for `CN(C)C(=O)Nc1ccc(Cl)c(Cl)c1`, the Potency entry in experiment [1], in experiment [2], in [3], in [4], in [5] and in experiment [6] was “inactive” in each case. Further, the Potency result in experiment [7], in experiment [8], in experiment [9], in [10], in experiment [11] and in experiment [20] was “inactive” in each case. The Potency entry in experiment [12], in [13], in experiment [14], in [15], in experiment [16] and in experiment [18] was “inactive” throughout. The Potency in experiment [19] is 30.5 µM (active) and 27.3 µM (active) and 23.7 µM (active). Moreover, in experiment [17], the result was inactive.

In the case of `CC1(C)S[C@@H]2[C@H](NC(=O)[C@H](N)c3ccccc3)C(=O)N2[C@H]1C(=O)O`, the Potency entry in experiment [1], in experiment [2], in [3], in experiment [7], in [9] and in [10] was “inactive” each time. Further, the Potency entry in [11], in experiment [13], in experiment [14], in experiment [15], in [16] and in [18] was “inactive” throughout. Further, the result in experiment [17] was inactive.

For `CCCCCCc1ccc(O)cc1O`, the Potency in experiment [2] was 49.1 µM (active) and 38.9 µM (active) and 21.3 µM (active); in experiment [5] it was 19.6 µM (active) and 11 µM (active); in experiment [6], 15.5 µM (active) and 9.77 µM (active); in experiment [9], “inactive and 49 µM (active)”; in experiment [19] it was 43.4 µM (active) and 48.6 µM (active) and 23.7 µM (active); in experiment [15], 48.7 µM (active) and 61.1 µM (active) and inactive. The Potency in experiment [16] is 61.1 µM (active) and inactive; in experiment [18], 43.4 µM (active). The Potency result in experiment [3], in experiment [4], in experiment [7], in [8], in experiment [10] and in experiment [11] was “inactive” in each case. For the same compound, the Potency entry in [12], in [13] and in [14] was “inactive” in each case. Further, the call in [17] was inactive.

Turning to `CCOc1ccc(NC(C)=O)cc1`, the Potency result in experiment [2], in experiment [3], in experiment [4], in [6], in experiment [7] and in experiment [8] was “inactive” each time. Besides, the Potency entry in experiment [9], in experiment [10], in experiment [11], in experiment [19], in [20] and in [12] was “inactive” each time. For the same compound, the Potency result in experiment [13], in [14], in [15], in [16] and in experiment [18] was “inactive” each time. In addition, the Potency result in experiment [5] is “inactive and 21.9 µM (active)”. The compound was classed as inactive in [17].
